According to ChEMBL document CHEMBL3988442, “University of Dundee, Small-Polar-MMV Screening Library” (2021):
Hit rate of the full screen: of about 48,000 compounds, about 13,000 (27%) showed an effect of 50% or more. The list shows a part of the results.

tested on: Wolbachia pipientis; experiment: Anti-Wolbachia Cell-Based Screen; format: functional; parameters: scale not given: in the data most compounds retested in dose-response had high values; settings: 5 µM

Going from `CC(C)(C)NC(=O)N1CCN2C(=O)OCC2C1` (stereo not given) to `CC1N(C)C(=O)COC12CCN(C(=O)Cc1ccsc1)CC2` (stereo not given), the “Percent Effect” value rises from -12.64% to 1.71%.

Going from `CCC(C)c1csc(NC(=O)c2sc(-c3nnc[nH]3)nc2C)n1` (stereo not given) to `CCn1nc(CC(C)C)cc1C(=O)NCc1c(C)cc(C)nc1OC`, the “Percent Effect” value rises from -26.52% to 140.7%.

First: CSc1cccc(CNC(=O)C2CC(=O)N(CCN(C)C)C2)c1 (stereo not given)
Second: CN(C)CCN1CC(C(=O)N2CCC(c3cccc(O)c3)CC2)CC1=O (stereo not given)
The “Percent Effect” value of the first is higher: 8.737% for the first, -14.83% for the second.

Compared with `O=C(c1nnn(-c2ccc(C(F)(F)F)cc2)n1)N1CCC(O)CC1`, `COCCN1CCO[C@@H]2CN(C(=O)Cc3ccc(F)cc3)CC[C@@H]2C1.O=C(O)C(F)(F)F` is higher in “Percent Effect” value: 4.237% for the first, 12.24% for the second.

First: N[C@H]1CN(CCCOc2ccccc2)C[C@@H]1C1CC1
Second: CCS(=O)(=O)N1CC(=O)N(CCOc2ccccc2)CC(O)C1 (stereo not given)
The “Percent Effect” value of the first is lower: -13.64% for the first, 118.2% for the second.

Compared with `CC(C)[C@@H]1CN(CCOc2ccccc2)C[C@H]1NS(=O)(=O)N(C)C`, `CC(C)COC(C)C(=O)NCc1ccccc1` (stereo not given) is higher in “Percent Effect” value: 3.365% for the first, 129.5% for the second.

First: CC(C)N1CCC2(CCCN(C(=O)c3cncn3C)C2)CC1.O=C(O)C(F)(F)F
Second: CC(C)N1CCC2(CCCN(c3nccc(C(F)(F)F)n3)C2)CC1.O=C(O)C(F)(F)F
The “Percent Effect” value of the first is higher: 0.429% for the first, -13.26% for the second.

Compared with `CN(C)c1ccc(C(=O)N2CCCC2c2cnn(C)c2)nn1` (stereo not given), `CN(C)c1ccc(C(=O)N2CCCC2c2cnn(C)c2)cn1` (stereo not given) is higher in “Percent Effect” value: 5.055% for the first, 96.67% for the second.

Compared with `Cc1noc2ncc(C(=O)N3CCCC3c3cnn(C)c3)cc12` (stereo not given), `CN(C)c1cc(C(=O)N2CCCC2c2cnn(C)c2)ccn1` (stereo not given) is higher in “Percent Effect” value: 9.393% for the first, 118.6% for the second.

Going from `CC(C)CN(C)c1ccc(C(=O)N2CCCC2c2cnn(C)c2)cn1` (stereo not given) to `CC(=O)Nc1ccc(C(=O)N(C)C(C)Cc2cc(C)ccn2)cn1` (stereo not given), the “Percent Effect” value falls from -4.627% to -9.308%.

First: COc1cccc(OC2CN(C(=O)Cn3nc4ccccc4n3)C2)c1
Second: COc1ccc(C2CCCN2c2cnc3ccccc3n2)c(OC)c1 (stereo not given)
The “Percent Effect” value of the first is lower: -0.01054% for the first, 8.411% for the second.

Going from `OC1(CNCCSCc2ccccc2)CCCNC1` (stereo not given) to `CCNC(=O)C1(Cc2ccc(-c3ccccc3)cc2)CCCNC1` (stereo not given), the “Percent Effect” value rises from 3.749% to 160.5%.

First: Cl.Cl.c1ccc(-c2cnc3n2CCNC32CCNCC2)cc1
Second: NC(=O)C1(Cc2ccc(-c3ccccc3)cc2)CCCNC1 (stereo not given)
The “Percent Effect” value of the first is lower: -2.159% for the first, 155.7% for the second.

Compared with `Cc1cc(C)cc(-c2ccc(CC3(C(=O)O)CCOCC3)cc2)c1`, `NC(=O)C1(Cc2ccc(-c3ccccc3)cc2)CCNC1` (stereo not given) is higher in “Percent Effect” value: 0.9737% for the first, 156.4% for the second.

First: O=C(NCCc1nncn1C1CC1)C1(Cc2ccccc2)CCC1
Second: c1ccc(-c2nnc(CN3CCCC3Cn3cncn3)o2)cc1 (stereo not given)
The “Percent Effect” value of the first is lower: 0.4274% for the first, 126.9% for the second.

Going from `Cn1c(=O)oc2ccc(Nc3ncc(C#N)cc3Cl)cc21` to `CCS(=O)(=O)CC(=O)Nc1ccc2oc(C3CC3)nc2c1`, the “Percent Effect” value falls from -1.266% to -4.895%.

First: OCC(CO)Nc1cccc(C(F)(F)F)n1
Second: CC(CCO)Nc1cccc(C(F)(F)F)n1 (stereo not given)
The “Percent Effect” value of the first is lower: -11.08% for the first, -9.729% for the second.

Compared with `Cc1ccc(N2CCC(c3nccn3Cc3cscn3)CC2)nn1`, `c1cnc2nc(N3CCc4c(ncn4C4CC4)C3)ccc2n1` is higher in “Percent Effect” value: -11.8% for the first, 1.111% for the second.

Going from `CC(C)c1nc(C2CCCN2c2cnc3ccccc3n2)no1` (stereo not given) to `c1ccc2nc(N3CCCC3c3nnc4n3CCCCC4)cnc2c1` (stereo not given), the “Percent Effect” value rises from -9.022% to 231.1%.

First: Nc1cc(N2CCCC2c2cnccn2)ncn1 (stereo not given)
Second: COc1cc(CCC(=O)N2CCC(c3cnccn3)CC2)on1
The “Percent Effect” value of the first is lower: -4.526% for the first, 147.9% for the second.

First: c1cnc2nc(N3CCCC3c3nnc4n3CCCCC4)ccc2n1 (stereo not given)
Second: c1cn(CC2CCOCC2)c(-c2cc(CN3CCCC3)cs2)n1
The “Percent Effect” value of the first is higher: 123.3% for the first, 5.864% for the second.

Compared with `Cn1c(CC2CCS(=O)(=O)C2)nnc1SCCOc1ccccc1F` (stereo not given), `C[C@@H]1CN(C(=O)c2ccccc2F)C[C@]12CCN(CCN(C)C)C2=O` is higher in “Percent Effect” value: 1.517% for the first, 90.27% for the second.

Compared with `CN(Cc1ccncc1)C(=O)Nc1cnn(CC(N)=O)c1`, `COc1nc(C)cc(C)c1CNC(=O)N(C)Cc1cnn(C)c1` is higher in “Percent Effect” value: -7.922% for the first, -3.346% for the second.

First: CCN(C)S(=O)(=O)N1CCC(C(O)c2ccc(Cl)cc2)CC1 (stereo not given)
Second: O=C(C1CCCOC1)N(CC(F)F)c1cccc(Cl)c1 (stereo not given)
The “Percent Effect” value of the first is higher: 1.239% for the first, -10.1% for the second.

Compared with `CC(C)COC(C)C(=O)NCc1ccc(F)cc1` (stereo not given), `CC(C)COC(C)C(=O)NCc1cc(F)cc(F)c1` (stereo not given) is lower in “Percent Effect” value: 52.08% for the first, -4.135% for the second.

First: CC(OCC1CC1)C(=O)NCc1cccc(CN2CCCC2=O)c1 (stereo not given)
Second: CCOCCOC(C)C(=O)NCc1ccc(N2CCCCC2)cc1 (stereo not given)
The “Percent Effect” value of the first is higher: 3.012% for the first, -8.198% for the second.

First: CC(C)COC(C)C(=O)NCc1ccc(OC(C)C)nc1 (stereo not given)
Second: CCC(CNC(=O)c1cc(CC(C)C)nn1C)N(C)CC (stereo not given)
The “Percent Effect” value of the first is higher: 0.7864% for the first, -16.5% for the second.

Compared with `Cc1cc(C)n(-c2ccc(N3CCC4(CC3)OCC(C)O4)nc2)n1` (stereo not given), `Cc1ccc(OC2(C(=O)O)CCN(C(=O)c3ccccc3F)CC2)cn1` is lower in “Percent Effect” value: 14.39% for the first, -3.687% for the second.

First: CN1CCN(C(=O)C2SCCc3sccc32)CC1 (stereo not given)
Second: COc1cc(C)nc(N2CCN(C(=O)CCc3ccco3)CC2)n1
The “Percent Effect” value of the first is lower: -4.064% for the first, 12.06% for the second.

Compared with `CCC(C)(C)NC(=O)CSCc1ccc(S(=O)(=O)N(C)C)o1`, `COc1ccccc1CC(C)(C)NC(=O)CNS(C)(=O)=O` is lower in “Percent Effect” value: 5.588% for the first, -9.621% for the second.

First: CCC(C)(CC(=O)OC)NCc1cc(C)on1 (stereo not given)
Second: COCc1cc(CNC(=O)c2c(C)c(C)cc(C)c2C)n[nH]1
The “Percent Effect” value of the first is lower: -8.886% for the first, -1.645% for the second.

Going from `c1csc(-c2nc(CN3CCCC3Cn3cncn3)co2)c1` (stereo not given) to `c1coc(-c2nnc(CN3CCCC3Cn3cncn3)o2)c1` (stereo not given), the “Percent Effect” value rises from 2.244% to 82.67%.

Compared with `COc1ccc(-c2nnc(CN3CCCC3Cn3cncn3)o2)cc1` (stereo not given), `Fc1ccc(-c2nnc(CN3CCCC3Cn3cncn3)o2)cc1` (stereo not given) is lower in “Percent Effect” value: 93.03% for the first, -1.304% for the second.

First: Clc1ccc2cccnc2c1CN1CCCC1Cn1cncn1 (stereo not given)
Second: Clc1ccccc1-c1nnc(CN2CCCC2Cn2cncn2)o1 (stereo not given)
The “Percent Effect” value of the first is lower: -9.545% for the first, 104.1% for the second.

Going from `Cc1cnn(CC2CCCCN2Cc2nnc(-c3ccco3)o2)c1` (stereo not given) to `Cc1ccc(-c2nnc(CN3CCCCC3Cn3cncn3)o2)cc1` (stereo not given), the “Percent Effect” value rises from 2.932% to 107.2%.

Compared with `COc1ccc(-c2cnc(CN3CCCC3Cn3cncn3)o2)cc1` (stereo not given), `Cc1cccc(-c2nc(CN3CCCCC3Cn3cncn3)no2)c1` (stereo not given) is higher in “Percent Effect” value: -4.543% for the first, -2.041% for the second.

First: N#Cc1ccc(CN2CCCCC2Cn2cncn2)cc1 (stereo not given)
Second: CCn1nc(CC(C)C)cc1C(=O)N1CCCC(C#N)C1 (stereo not given)
The “Percent Effect” value of the first is higher: 10.73% for the first, -3.007% for the second.

First: CS(=O)(=O)N[C@@H]1CCN(Cc2nccs2)[C@H]1Cc1ccncc1.O=C(O)C(F)(F)F.O=C(O)C(F)(F)F
Second: Cc1nc(CN2C[C@@H]3CN(c4ncccn4)C[C@@H]3C2=O)cs1.O=C(O)C(F)(F)F
The “Percent Effect” value of the first is lower: -21.66% for the first, 2.706% for the second.

Going from `O=C(O)c1ccn(-c2ccccc2NS(=O)(=O)c2ccccc2)n1` to `CC(C)=Cc1c(-c2ccccc2)ncn1CCS(C)(=O)=O`, the “Percent Effect” value falls from 2.8% to -13.72%.

First: CC(C)N1CCCC2(CCN(c3nccc(C(F)(F)F)n3)C2)C1=O (stereo not given)
Second: CN1CCCC2(CCN(c3cccc(C(F)(F)F)n3)C2)C1=O (stereo not given)
The “Percent Effect” value of the first is higher: -9.493% for the first, -13.28% for the second.

First: OC1(CN2CCCCC2)CCN(c2cccc(C(F)(F)F)n2)C1 (stereo not given)
Second: OC1(CN2CCCCC2)CCN(c2nccc(C(F)(F)F)n2)C1 (stereo not given)
The “Percent Effect” value of the first is higher: 110.2% for the first, 108.3% for the second.

Going from `O=C1CCC2(CCN(c3cccc(C(F)(F)F)n3)CC2)CN1CCO` to `C[C@H]1CN(C(=O)c2ccoc2)C[C@@]12CCN(CCN(C)C)C2=O.O=C(O)C(F)(F)F`, the “Percent Effect” value rises from 4.395% to 113.7%.

Going from `CCN(CC)C1CCN(C(=O)c2cc(CC(C)C)nn2CC)C1` (stereo not given) to `CCn1nc(CC(C)C)cc1C(=O)N1CC[C@@H](O)C1`, the “Percent Effect” value falls from 33.04% to -2.224%.

Compared with `CCn1nc(CC(C)C)cc1C(=O)NCC(F)(F)F`, `CCn1nc(CC(C)C)cc1C(=O)NCCCOC` is lower in “Percent Effect” value: 127.5% for the first, -13.1% for the second.

Going from `CCn1ccc(C(=O)NCCCN2CCOCC2)n1` to `CCn1nc(CC(C)C)cc1C(=O)NCCCN1CCOCC1`, the “Percent Effect” value rises from -2.896% to 125.1%.

Compared with `CCn1nc(CC(C)C)cc1C(=O)NCCn1cccc1`, `CCn1nc(CC(C)C)cc1C(=O)NCCS(=O)(=O)N(C)C` is higher in “Percent Effect” value: -13.46% for the first, 162.2% for the second.

First: CN(CCn1cnnc1)C(=O)c1ccnc(OC2CCC2)c1
Second: COc1cc(CCC(=O)N2CCC(c3cncc(C)n3)CC2)on1
The “Percent Effect” value of the first is lower: -7.369% for the first, 141.8% for the second.

First: COc1cccc(OCC2CCCN(C(=O)CCc3cc(O)no3)C2)c1 (stereo not given)
Second: COc1cc(C)nc(N2CCN(C(=O)CCc3ccncc3)CC2)n1
The “Percent Effect” value of the first is higher: -4.281% for the first, -15.67% for the second.

Compared with `Cc1noc(C2CCN(C(=O)CCc3nccs3)CC2)n1`, `Cc1n[nH]c(CCC(=O)N2CCOC(Cc3ccc(F)cc3)C2)c1C` (stereo not given) is higher in “Percent Effect” value: 4.096% for the first, 14.83% for the second.

Going from `CCc1ccccc1C(=O)NS(=O)(=O)CCCC#N` to `COCCN1CCO[C@@H]2CN(C(=O)Cc3ccccc3)CC[C@@H]2C1.O=C(O)C(F)(F)F`, the “Percent Effect” value rises from -10.54% to 12.5%.

Compared with `O=C(NC1(C(=O)NCC2CC2)CCCC1)C1Cc2cc(F)ccc2O1` (stereo not given), `Cc1cc(CN2C[C@@H](C)[C@@]3(CCN(C)C3=O)C2)oc1C.O=C(O)C(F)(F)F` is higher in “Percent Effect” value: -11.6% for the first, 2.821% for the second.

First: CN(C)CCN1CCO[C@@H]2CN(C(=O)Cc3ccsc3)CC[C@@H]2C1
Second: C[C@@H]1CN(C(=O)Cc2ccsc2)C[C@]12CCN(CCN(C)C)C2=O
The “Percent Effect” value of the first is lower: 102.6% for the first, 171.4% for the second.

In the case of `COCC1CN(C(=O)Cc2ccsc2)Cc2c1cnn2C` (stereo not given), the “Percent Effect” value is reported as -19.19%.
